We go through 1 compound from PubChem BioAssay AID743421 (Vanderbilt Specialized Chemistry Center, 2014).

In this experiment the target is Metabotropic glutamate receptor 6 (Homo sapiens) (UniProt O15303). The experiment can be described thus: mGlu6 agonist response modulation at 10 µM, profiling panel, selectivity assay for mGlu8/mGlu7 PAM project, cell-based, GIRK thallium flux, agonist curve fold shift (AID 743421). Particulars: mGlu6/GIRK cells, thallium flux (Fluo Zn), agonist CRC fold shift, stronger effect = higher value.
Metabotropic glutamate receptor 6 (Homo sapiens), sequence (O15303 whole entry, looked up): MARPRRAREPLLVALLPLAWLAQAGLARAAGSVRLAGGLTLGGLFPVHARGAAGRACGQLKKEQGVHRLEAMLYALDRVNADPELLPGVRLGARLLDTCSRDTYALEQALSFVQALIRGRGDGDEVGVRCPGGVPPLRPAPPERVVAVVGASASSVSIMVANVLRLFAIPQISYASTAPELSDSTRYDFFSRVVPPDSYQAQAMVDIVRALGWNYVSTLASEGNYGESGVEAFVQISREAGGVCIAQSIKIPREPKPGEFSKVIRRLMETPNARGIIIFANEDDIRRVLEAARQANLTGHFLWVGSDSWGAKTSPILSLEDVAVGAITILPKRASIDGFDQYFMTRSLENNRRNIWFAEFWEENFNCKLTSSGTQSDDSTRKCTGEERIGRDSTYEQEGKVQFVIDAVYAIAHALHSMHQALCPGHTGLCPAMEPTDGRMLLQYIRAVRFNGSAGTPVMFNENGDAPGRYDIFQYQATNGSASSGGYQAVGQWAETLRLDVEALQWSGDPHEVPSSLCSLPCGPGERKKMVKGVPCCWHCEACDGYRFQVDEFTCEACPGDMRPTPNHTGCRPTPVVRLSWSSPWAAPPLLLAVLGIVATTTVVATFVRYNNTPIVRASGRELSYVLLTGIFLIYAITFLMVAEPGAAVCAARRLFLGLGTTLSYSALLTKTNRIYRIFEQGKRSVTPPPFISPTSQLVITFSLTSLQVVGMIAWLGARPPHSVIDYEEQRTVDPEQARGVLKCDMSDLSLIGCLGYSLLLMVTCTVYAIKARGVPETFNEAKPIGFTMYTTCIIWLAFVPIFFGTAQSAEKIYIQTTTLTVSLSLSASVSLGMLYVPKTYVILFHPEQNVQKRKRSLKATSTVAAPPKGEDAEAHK

Regarding `COC(=O)c1ccc(-n2c(C)cc(C(=O)CSc3ccc(NC(C)=O)cc3)c2C)cc1`, the fold shift amounted to 2.59.
